Results reported in PubChem BioAssay AID1159580 (chemical genetic matrix, 2015).
Hit rate of the full screen: of about 5,500 compounds, about 2,000 (36%) were called active. Roughly 18% stayed inconclusive and do not appear here. No stated cut-off is given here; in the data, active means normalized growth mostly below about 0.91 (no sharp cut-off); inconclusive means no clear call, values can overlap the other calls; inactive means mostly above about 0.92. The list shows a part of the results.

Test: chemical genetic growth profiling, strain panel (AID 1159580);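 further: tested at 20 µM; growth read once vehicle control cultures reached saturation at 30 °C; 1 = growth at the plate median or of vehicle wells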
Settings: S. cerevisiae deletion strains, growth OD

Measured: normalized growth

CC[C@H](C)C(=O)O[C@H]1CCC=C2C=C[C@H](C)[C@H](CC[C@@H]3C[C@@H](O)CC(=O)O3)[C@H]21
inactive: locus YAL040C, strain CLN3, stronger effect = lower value 1.01 | locus YCL061C, strain MRC1 (second series), stronger effect = lower value 0.995 | locus YDR363W, strain ESC2, stronger effect = lower value 1.02 | locus YER002W, strain NOP16, stronger effect = lower value 0.976 | locus YJR075W, strain HOC1, stronger effect = lower value 0.988 | locus YNL128W, strain TEP1, stronger effect = lower value 0.947 | locus YNL175C, strain NOP13, stronger effect = lower value 0.985 | locus YNL197C, strain WHI3, stronger effect = lower value 0.987 | locus YNL224C, strain SQS1, stronger effect = lower value 0.98 | locus YNL322C, strain KRE1, stronger effect = lower value 0.995 | locus YOR083W, strain WHI5 (second series), stronger effect = lower value 0.999 | locus YPL241C, strain CIN2, stronger effect = lower value 0.994
